Screening data as filed in PubChem.
Shown are actives, neighbours in structure and some others; about 1.5% of the full set was active somewhere.
RAD54 inh – RAD54 (human) branch migration inhibition | inhibition, % at 10.4 µM | 360,000 tested, 0.14% active | RAD54 Holliday junction branch migration, FAM/BHQ fluorescence | Q92698;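 active = mean normalized replicate activity at least 40 and at least half of replicates scoring 40 or more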;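 note: inhibitors cause a drop in the FAM fluorescence signal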
Glyco luc inh – N-linked glycosylation inhibition. 360,000 tested, 0.23% active. D54 ERlucT glycosylation luciferase reporter, 24 h; percent of 100 nM tunicamycin response. reporter increase, % at 12.5 µM. AID 588692;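 active = mean luciferase reporter signal, scaled so untreated is 0 and the glycosylation-blocking control 100, at or above a set limit in every replicate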;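 note: luciferase carries N-glycosylation sites so blocking glycosylation raises the light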
miR122 inh – miR-122 inhibition in Huh7 cells; Huh7 miR-122 Renilla luciferase sensor, 48 h; neutral wells = 0, positive control = 100; activation (reporter increase), % at 12.5 µM; 340,000 tested, 0.3% active;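 active = mean replicate activation score at least 90 and every replicate individually at or above 90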;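 note: higher luciferase means less miR-122 activity so hits act as miR-122 inhibitors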
NRP1-CendR mod – NRP-1/CendR interaction modulation; FAM-RPARPAR peptide binding to NRP-1, fluorescence polarization; inhibition, % at 25 µM; 360,000 tested, 0.85% active; O14786;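 active = inhibition or corrected inhibition above about 18%, plus a signal ratio from 0.5 to 1.5, limit read from the data, passing the limit was not always enough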
Target sequence (O14786 whole entry, looked up): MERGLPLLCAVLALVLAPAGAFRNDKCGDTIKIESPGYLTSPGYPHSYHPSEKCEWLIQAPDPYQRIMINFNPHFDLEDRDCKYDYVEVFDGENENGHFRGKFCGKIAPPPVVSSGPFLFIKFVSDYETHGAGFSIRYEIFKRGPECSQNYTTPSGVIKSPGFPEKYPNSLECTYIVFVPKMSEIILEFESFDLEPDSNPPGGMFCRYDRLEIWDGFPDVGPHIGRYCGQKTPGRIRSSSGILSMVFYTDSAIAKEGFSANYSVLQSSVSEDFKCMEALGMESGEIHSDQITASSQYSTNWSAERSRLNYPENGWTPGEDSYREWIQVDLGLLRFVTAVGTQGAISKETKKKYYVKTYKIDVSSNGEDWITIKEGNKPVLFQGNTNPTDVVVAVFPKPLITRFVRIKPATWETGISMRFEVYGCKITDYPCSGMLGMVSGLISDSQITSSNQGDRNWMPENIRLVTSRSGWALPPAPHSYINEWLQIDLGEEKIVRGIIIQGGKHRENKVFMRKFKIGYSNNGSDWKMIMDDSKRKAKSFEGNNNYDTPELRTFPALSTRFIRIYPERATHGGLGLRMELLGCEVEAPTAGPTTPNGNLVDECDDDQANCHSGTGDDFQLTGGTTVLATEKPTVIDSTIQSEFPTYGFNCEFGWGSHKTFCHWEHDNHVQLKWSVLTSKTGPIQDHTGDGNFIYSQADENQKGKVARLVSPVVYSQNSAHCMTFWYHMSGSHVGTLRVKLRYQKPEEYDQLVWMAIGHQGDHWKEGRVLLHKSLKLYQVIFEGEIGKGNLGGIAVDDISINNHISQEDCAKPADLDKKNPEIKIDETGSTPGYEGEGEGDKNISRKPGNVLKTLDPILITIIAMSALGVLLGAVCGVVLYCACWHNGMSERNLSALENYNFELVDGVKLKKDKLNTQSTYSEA
DNA FID counter – counter-screen for HCV NS3 helicase inhibitors: DNA intercalator displacement; DNA fluorescent intercalator displacement, fluorescence; inhibition, % at 7.9 µM; 290,000 tested, 0.17% active; in the data active = inhibition above about 37%;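 note: higher means more ethidium bromide displaced from hairpin DNA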
RAD52 anneal inh – RAD52 (human) annealing inhibition. P43351. recombinant RAD52 DNA annealing, FRET fluorescence. inhibition, % at 18.7 µM. 360,000 tested, 0.46% active. AID 651710;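 active = every replicate showing at least 50% inhibition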
Numbers stand for hits; i = inactive; nt = not tested or not shown; ! = not active in a repeat; [ ] = another dose, or the depositor's remark.

SMILES	RAD54 inh	Glyco luc inh	miR122 inh	NRP1-CendR mod	DNA FID counter	RAD52 anneal inh
COc1ccc(-c2csc(C(NC(C)=O)c3cccc(F)c3)n2)cn1 (configuration not stated)	i	i	i	26.6	nt	i
CO[C@H]1CN(C)C(=O)c2cc(NC(=O)CC(F)(F)F)ccc2OC[C@@H](C)N(C(=O)C2CCOCC2)C[C@@H]1C	nt	nt	nt	nt	nt	i
COc1ccc(NS(=O)(=O)c2cc(C)ccc2NC(=O)c2cc(C)oc2C)cc1	i	i	404.0	i	i	nt
COCC(=O)N1[C@@H](CO)[C@@H](c2ccccc2)C12CN(C(=O)c1cccc(F)c1)C2	nt	nt	nt	nt	nt	i
C[C@H](CO)N1C[C@H](C)[C@@H](CN(C)Cc2ccc3c(c2)OCO3)Oc2c(NC(=O)Nc3ccccc3)cccc2C1=O	i	nt	95[16.7 µM]	nt	nt	i
O=C(C[C@@H]1C=C[C@@H](NC(=O)C2CCOCC2)[C@@H](CO)O1)Nc1ccccc1	nt	nt	nt	nt	nt	i
COc1ccc(N/N=C(/N=Nc2nc(C)cc(=O)[nH]2)c2ccccc2)cc1	nt	i	i	44	i	nt
CSc1ccc(NC(=O)C2(C)CCN2C(=O)c2ccccc2CCc2ccccc2)cc1 (configuration not stated)	i	i	i	42	nt	i
COc1ccc(/C=C(/NC(=O)c2ccccc2)C(=O)N2CCCCC2)cc1OC	i	i	i	28	i	i
Cn1cnc(S(=O)(=O)N2C[C@@H](O)COC[C@@H]3O[C@H](CC(=O)NCc4cccc(F)c4)CC[C@H]32)c1	i	nt	i	nt	nt	nt
O=C(O)CCCCCNC(=O)Nc1ccc2c(c1)OCCO2	i	i	i	i	i	nt
COc1cc(CCC(N)c2cccc(O)c2)cc(OC)c1OC (configuration not stated)	nt	i	nt	26	nt	i
CCOc1ccc(CC(=NCCc2ccccc2)C2=C(O)CC(C)(C)CC2=O)cc1OCC	i	i	i	i	i	nt
Cc1csc(NC(C)c2nc3cc(C(F)(F)F)ccc3n2CCOCCO)n1 (configuration not stated)	i	i	i	32.9	nt	i
O=C(/C=C/c1cn(-c2ccccc2)nc1-c1cccnc1)c1ccco1	nt	31.8	nt	i	i	i
OCCOCCn1c(C(CO)Nc2nc(-c3cccc(Br)c3)cs2)nc2ccccc21 (configuration not stated)	i	i	i	23	nt	i
CC(C)C#Cc1ccc2c(c1)O[C@H](CN(C)C(=O)C1CCCCC1)[C@@H](C)CN([C@@H](C)CO)S2(=O)=O	nt	nt	i	nt	nt	nt
OCC1(Cc2cccc(C(F)(F)F)c2)CCN(Cc2cc(F)cc(F)c2)CC1	i	i	i	i	i	i
CO[C@H]1CN(C)C(=O)c2cc(NS(=O)(=O)c3ccc(C)cc3)ccc2OC[C@@H](C)NC[C@@H]1C	i	nt	i	nt	nt	i
O=C(NNC(=O)c1csc(N2CCOCC2)n1)c1ccc(=O)[nH]c1	i	i	i	25	nt	i
C[C@H]1CCCCO[C@H](CN(C)Cc2ccncc2)[C@@H](C)CN([C@@H](C)CO)C(=O)c2cc(NC(=O)c3ccncc3)ccc2O1	i	nt	i	nt	nt	i
CCNC(=O)C[C@H]1CC[C@@H]2[C@@H](COc3ccc(NC(=O)c4cccs4)cc3C(=O)N2C)O1	i	nt	i	nt	nt	i
CCC(=O)N1[C@H](CN(CC)C(=O)c2cccc(F)c2)[C@H](c2ccccc2)[C@@H]1CO	i	nt	125[16.7 µM]	nt	nt	i
CC(=O)Nc1ccc(S(=O)(=O)NC2CC3CCC2C3)cc1 (configuration not stated)	i	i	i	i	i	i
COc1ccc(NC(=O)N(C)C[C@@H]2Oc3ccc(NS(=O)(=O)c4ccc(F)cc4)cc3CC(=O)N([C@@H](C)CO)C[C@H]2C)cc1	nt	nt	i	nt	nt	i
SMILES	RAD54 inh	Glyco luc inh	miR122 inh	NRP1-CendR mod	DNA FID counter	RAD52 anneal inh
C[C@@H]1CN([C@H](C)CO)S(=O)(=O)c2ccc(C#Cc3ccccc3)cc2O[C@@H]1CN(C)C(=O)CN(C)C	i	i	i	i	nt	68
COc1cc(/C=C/C(=O)c2ccc3c(c2)OCCO3)cc(OC)c1OC	i	42	nt	i	i	i
C[C@H]1CN([C@@H](C)CO)S(=O)(=O)c2ccc(C#CC3CC3)cc2O[C@H]1CN(C)C(=O)c1ccccn1	i	nt	i	nt	nt	i
Cc1ccc(S(=O)(=O)Nc2cc(-c3nn(C)c(=O)c4ccccc34)ccc2N2CCOCC2)cc1	i	45.2	i	i	i	i
Cc1nc2ccccc2n1CCC(=O)O	i	i	i	33	i	nt
CC(CCC(=O)NN)C1CCC2C3CCC4CC(O)CCC4(C)C3CCC12C (configuration not stated)	nt	i	i	i	nt	i
C[C@@H]1CN([C@@H](C)CO)C(=O)c2cc(NC(=O)CCN3CCOCC3)ccc2O[C@@H]1CN(C)Cc1ccc(C(=O)Nc2ccccc2N)cc1	nt	nt	nt	nt	nt	i
O=C(C[C@@H]1C=C[C@@H](NC(=O)c2ccncc2)[C@@H](CO)O1)Nc1ccccc1	nt	nt	nt	nt	nt	i
OCC1OC(n2ccc3c(SCc4ccccc4)ncnc32)C(O)C1O (configuration not stated)	i	32	nt	i	nt	i
Cc1cccc(C(=O)NCC(=O)NC(C)CCc2ccccc2)c1 (configuration not stated)	i	i	nt	i	i	i
CCCCCOC(=O)Cn1c(=O)oc2ccccc21	i	i	i	i	i	i
Fc1cccc(CN2C[C@@H]3N[C@H](C2)C3c2ccc(-c3ccccc3)cc2)c1 (some centres not stated)	nt	nt	nt	nt	nt	84.4!
Cc1cc(Cl)ccc1OCCCC(=O)NO	i	80.8	i	i	i	nt
CC1CN(S(=O)(=O)c2cc(C(=O)NC(C)c3cccnc3)ccc2Cl)CC(C)O1 (configuration not stated)	i	i	i	20	nt	i
C[C@@H]1CCCCO[C@@H](CN(C)C(=O)c2ccccc2)[C@H](C)CN([C@H](C)CO)C(=O)c2cc(NS(=O)(=O)c3cccs3)ccc2O1	i	nt	i	nt	nt	i
Cc1ccc(S(=O)(=O)N[C@@H]2C=C[C@@H](CC(=O)O)O[C@@H]2CO)cc1	i	nt	nt	nt	nt	i
C=CCc1cc(Cl)ccc1OCCNCCN1CCOCC1	nt	i	nt	i	39	i
CCN(CC)CCN(C(=O)c1cc2ccccc2cc1OC)c1nc2ccc(OC)cc2s1	i	i	i	i	43.9	i
N#Cc1ccc(-c2ccc([C@@H]3[C@@H]4CN(S(=O)(=O)c5ccc(-c6ccccc6)cc5)C[C@H]3N4)cc2)cc1	nt	nt	nt	nt	nt	79.5
O=C(C[C@H]1CC[C@@H]2[C@H](COC[C@H](O)CN2S(=O)(=O)c2ccccc2)O1)NCC1CCCCC1	i	nt	i	nt	nt	55
CCOc1ccccc1N(CC(=O)N1CCOCC1)S(=O)(=O)c1ccc(SC)cc1	i	i	i	28.5	i	nt
O=C(/C=C/c1cccnc1)c1ccc(NC(=O)c2cccc(Br)c2)cc1	i	i	i	19	i	nt
O=C(NCC[C@@H]1CC[C@@H](NC(=O)C2CC2)[C@@H](CO)O1)c1cnccn1	i	nt	nt	nt	nt	i
O=C(Nc1cccc(-n2cnnn2)c1)c1ccccc1Br	i	i	i	i	i	i
C=C(CC[C@@H](O)C(C)(C)O)[C@H]1CC[C@]2(C)[C@@H]1CCC1[C@@]3(C)CCC(=O)C(C)(C)C3CC[C@]12C (some centres not stated)	i	i	i	27.6	nt	i
Fc1cccc(CN2C[C@@H]3N[C@H](C2)[C@@H]3c2ccc(-c3cccc(F)c3)cc2)c1	nt	nt	nt	nt	nt	86.3
